# High-throughput results: PubChem BioAssay, National Center for Advancing Translational Sciences (NCATS)
# Rab9 prom act – activators of Rab9 promoter | Huh7 Rab9 promoter-luciferase reporter, luminescence, 24 h | 2.8% of 320,000 active | Potency, µM (highest dose often 9.22 µM), for the others: at the top dose activation, negative = inhibition, actives largely listed as activators; further: % of control where 0% means no effect; nearly all actives have a fitted effect of over 60% in size
#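 Huh7 cells stably carrying Rab9 promoter–luciferase reporter, plated 1500 cells/well, compound added after 2 h and incubated 24 h at 37 °C; luciferase luminescence then read after 10 min with detection reagent.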
# FLuc counter – inhibits or activates purified firefly luciferase, miR-21 counter-screen; P08659; purified FLuc, Km substrates, luminescence inhibition; Potency, µM (series often up to 57.5 µM), for the others: at the top dose activity change, negative = inhibition, usual class: inhibitors; 6.9% of 360,000 active; AID 588342;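 further: plate controls were vehicle for no effect and reference inhibitor for full effect; nearly all actives have a fitted effect of over 55% in size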
# Target sequence (P08659 whole entry, looked up): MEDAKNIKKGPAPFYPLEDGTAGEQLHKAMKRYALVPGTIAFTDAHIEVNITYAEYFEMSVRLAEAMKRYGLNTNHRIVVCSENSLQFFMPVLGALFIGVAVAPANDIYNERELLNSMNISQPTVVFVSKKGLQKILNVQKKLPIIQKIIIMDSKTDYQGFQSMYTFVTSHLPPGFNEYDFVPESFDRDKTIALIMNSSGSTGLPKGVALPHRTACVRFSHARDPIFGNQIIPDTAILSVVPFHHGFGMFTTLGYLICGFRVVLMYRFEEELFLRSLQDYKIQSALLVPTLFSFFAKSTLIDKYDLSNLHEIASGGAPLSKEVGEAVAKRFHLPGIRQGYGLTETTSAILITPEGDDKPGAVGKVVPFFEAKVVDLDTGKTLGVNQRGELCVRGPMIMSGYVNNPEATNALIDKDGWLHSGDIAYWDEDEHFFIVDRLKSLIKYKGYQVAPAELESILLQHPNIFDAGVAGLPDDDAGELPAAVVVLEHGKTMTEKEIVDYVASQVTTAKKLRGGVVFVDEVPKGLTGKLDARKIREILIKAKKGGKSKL
#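 Purified P. pyralis luciferase (10nM final) with 10uM D-luciferin and 10uM ATP (Km levels) in 50mM Tris acetate pH 7.5, 10mM Mg acetate, 0.01% Tween-20, 0.05% BSA; qHTS 6-point titration, ~60 µM downward; luminescence read.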
# ELG1 genotoxic – genotoxicity induction in ELG1-luciferase HEK293T cells; HEK293T ELG1-luciferase reporter, luminescence, 16 h; Potency, µM (series often up to 46 µM), for inactives: at the highest dose activity change, positive = activation, usual class: activators; 1.3% of 330,000 active; AID 504466; further: % of control where 0% means no effect; nearly all actives have a fitted effect of over 60% in size
#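 Genotoxicity was scored as increased ELG1-luciferase reporter signal, measured by ONE-Glo luminescence (30 min, room temperature). Compound or vehicle exposure of the HEK293T reporter cells lasted 16 hr at 37°C.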
# NPC1 prom act – activates the NPC1 promoter; Huh7 NPC1 promoter luciferase reporter, 24 h; Potency, µM (series often up to 9.22 µM), without a hit: at the highest dose activation, actives largely listed as activators; 2.4% of 320,000 active; AID 485313; further: % of control where 0% means no effect; nearly all actives have a fitted effect of over 60% in size
#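 In 1536-well qHTS, Huh7 cells harboring an NPC1 promoter–luciferase construct received compound for 24 h; activation was quantified by luminescence following luciferase reagent addition.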
# SMN2 splice enh – enhancers of SMN2 splice variant expression; AID 1458; Potency, µM (highest dose often 46.1 µM), without a hit: at the top dose activity change, positive = activation, hits mostly activators; HEK293 SMN2-luciferase splicing reporter, luminescence, 30-36 h; 2.8% of 210,000 active; further: % of control where 0% means no effect; nearly all actives have a fitted effect of over 55% in size
#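 HEK293 cells carry an SMN2 minigene-luciferase reporter in which exon 7 inclusion puts luciferase in frame. Cells were seeded at 2000 cells/well, attached for 10-12 hours, then exposed to compounds for 30-36 hours at 37C before ONE-Glo luminescence.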
# The depositor's hits bear a star; ? = inconclusive; . = no result given. Shown are actives, neighbours in structure and some others; about 7.4% of the full set was active somewhere. The call rests on the fitted dose curve; in most records, active means well fitted curve in the direction sought with a large enough effect; inconclusive means small, poorly fitted or top-dose-only effect, or another doubt; inactive means no such curve, though single readings can be large; an effect the other way counts as inactive or inconclusive. Potency means the concentration at half of the fitted maximal effect.
SMILES,Rab9 prom act,FLuc counter,ELG1 genotoxic,NPC1 prom act,SMN2 splice enh
O=C(Oc1ccc(Cl)c2cccnc12)c1cccc([N+](=O)[O-])c1,-3.2%,?,-0.3%,-1.6%,6.4%
O=C(Nc1nc(-c2cccs2)cs1)C1=COCCO1,?,12µM*,?,?,12.6µM*
Oc1ccc(N=Nc2ccc3ccccc3c2)cc1,?,1.07µM*,2.31µM*,3.55µM*,.
OCc1nc2ccc(Cl)cc2[nH]1,-8.9%,6.0%,0.0%,-4.5%,.
Nc1cccc(CCc2nc3cc4ccccc4cc3[nH]2)c1,1.58µM*,19µM*,18.4µM*,26.9%,5.62µM*
COc1ccc2oc(C(=O)Nc3nc4ccccc4[nH]3)c(C)c2c1,0.316µM*,0.426µM*,?,0.355µM*,.
N/C(=N\OC(=O)c1ccccc1Cl)c1cccnc1,?,4.26µM*,?,3.55µM*,15.8µM*
Cc1ccccc1NC(=O)CCn1nc(-c2ccc(Cl)cc2)c2ccccc2c1=O,.,-7.8%,.,.,0.2%
Cc1ccc(CNC(=O)c2cccc(N3CCCS3(=O)=O)c2)cc1,.,3.6%,.,.,.
Nc1nc(SCC(=O)NCCCO)nc2sc3c(c12)CCC3,-5.9%,-18.2%,-3.6%,-3.0%,-7.5%
CCOC(=O)C1CCCN(C(=O)c2cc3ccc(OC)cc3[nH]2)C1 (stereo not given),10.7%,-12.4%,-4.3%,14.8%,.
N/C(=N\OC(=O)Cc1ccccc1)c1cccnc1,-3.5%,-1.9%,3.2%,-4.0%,-12.4%
COc1ccc(CNC(=O)Nc2cccc(Cl)c2)cc1,?,?,?,2.51µM*,.
Nc1nc(CSc2ncccn2)nc(Nc2ccccc2)n1,3.98µM*,23.9µM*,?,4.47µM*,14.1µM*
O=C(O)c1ccc(NC(=O)c2cn(-c3ccccc3)nc2-c2cccc(Cl)c2)cc1,-1.2%,3.79µM*,-0.5%,-5.9%,.
Cc1ccc2cc3cc(C(=O)N4CCCCC4C)oc3nc2c1 (stereo not given),1.58µM*,3.01µM*,?,1.41µM*,11.2µM*
N#C/C(=C\c1ccc(N2CCOCC2)o1)C(=O)NC1CCCCC1,26.7%,16.9µM*,10.0%,19.3%,.
O=C(NCCc1ccc(Cl)cc1)Nc1cccc(Cl)c1,-1.2%,?,-10.8%,-0.3%,-21.6%
CCC(=O)Nc1ccc(OCc2nc3ccccc3s2)cc1,0.631µM*,4.26µM*,2.91µM*,2µM*,5.01µM*
CC(=O)c1ccc(NC(=O)CCc2c(C)nc3cc(-c4ccc(Cl)cc4)nn3c2C)cc1,.,16.9µM*,.,.,-20.7%
O=C(Nc1nccs1)c1ccc(COc2ccccc2)o1,4.47µM*,?,?,2.51µM*,.
COc1ccc2c(c1)Cc1sc(NC(=O)c3ccco3)nc1-2,1.78µM*,3.38µM*,12.8%,2µM*,11.2µM*
Cc1ccc2nsnc2c1NC(=O)c1sc2ccccc2c1Cl,-0.4%,0.4%,12.1%,0.5%,-8.1%
O=C(O)c1ccc(N/N=C/c2ccc(-c3cccc(Cl)c3)o2)cc1,0.316µM*,2.69µM*,?,0.447µM*,.
N/C(=N\OC(=O)CCC1CCCC1)c1cccc([N+](=O)[O-])c1,1.1%,9.53µM*,4.1%,0.9%,.
SMILES,Rab9 prom act,FLuc counter,ELG1 genotoxic,NPC1 prom act,SMN2 splice enh
CCOc1ccccc1CNC(=O)c1sc2ncccc2c1-n1cccc1,.,-19.4%,.,.,.
Cc1ccc2oc(-c3cccc(NC(=S)NC(=O)/C=C/c4ccco4)c3)nc2c1,?,15.1µM*,15.0%,28.8%,-29.0%
Cc1cc2cc(CNC(=O)Nc3cccc(Cl)c3)ccc2n1C,-0.5%,-3.8%,23.1µM*,0.6%,-25.2%
Cc1ccc(NC(=O)Cc2ncon2)cc1Cl,17.0%,15.1µM*,5.1%,7.7%,.
CC1CCC(NC(=O)c2ccc3c(c2)OCO3)CC1 (stereo not given),0.447µM*,2.69µM*,0.461µM*,0.316µM*,.
CC(=O)Nc1ccc(NC(=O)C2CC(=O)N(c3ccccc3Cl)C2)cc1 (stereo not given),-3.0%,-1.3%,-18.2%,-3.8%,-47.1%
